Reference: ChEMBL document CHEMBL3988442, “University of Dundee, Small-Polar-MMV Screening Library” (2021)
Out of some 48,000 compounds screened, about 13,000 (27%) showed an effect of 50% or more. The list shows a part of the results.

tested on: Wolbachia pipientis; experiment: Anti-Wolbachia Cell-Based Screen; type: functional; parameters: scale not given: in the data most compounds retested in dose-response had high values; conditions: 5 µM

| Structure (SMILES) | Percent Effect [%] |
| --- | --- |
| Cl.OC1(Cn2ccc3ncccc32)CCN(Cc2ccccc2F)CC1 | 103.8 |
| CN1CCC(n2nc(Cc3cccs3)nc2-c2ccncc2)CC1 | -23.96 |
| Cc1cc(N2CCC(CO)(CC3CCCCO3)CC2)c2ccccc2n1 (stereo unspecified) | -1.662 |
| c1ccc(-n2cc(CN3CCCC3Cn3cccn3)nn2)cc1 (stereo unspecified) | 141.8 |
| O=C(NCc1cccc(F)c1)NC1CCCN(c2ncccn2)C1 (stereo unspecified) | 12.98 |
| CCN1CCN(c2ccc(C(=O)NC(C)c3ccncc3)cc2)CC1 (stereo unspecified) | -3.258 |
| CCc1ccc(C(=O)Nc2ccc(CC3CC(=O)NC3=O)cc2)cc1 (stereo unspecified) | -15.63 |
| COCCNC(=O)c1nc2c(s1)CCCN2Cc1ccccc1 | 6.623 |
| Cc1cc(C)n(Cc2cc(C(=O)N3CCCCC3c3nccs3)n[nH]2)n1 (stereo unspecified) | 94.44 |
| O=C(NCc1ccc(CN2CCCC2)cc1)NCc1ccon1 | -9.348 |
| Cc1sc(CN)nc1-c1ccc(Cl)cc1Cl | -19.51 |
| Cc1nc(CO[C@H]2CN(C(=O)c3ccc[nH]3)[C@@H]3COC[C@H]23)cs1.O=C(O)C(F)(F)F | -0.1564 |
| CN1[C@@H](C(=O)NCC2CC2)C[C@@H]2CN(Cc3ccoc3)C[C@@H]21 | 87.47 |
| CC(NC(=O)c1cccc(CCC(C)(C)O)c1)c1nnc(N)s1 (stereo unspecified) | -8.452 |
| O=C(NCc1ccccn1)c1cnc(C2CCCN2)cn1 (stereo unspecified) | 135 |
| O=C(NCCOc1ccc(Cl)cc1)N1CCS(=O)(=O)CC1 | 9.107 |
| CC(C)CN(C)Cc1c[nH]nc1-c1ccc(F)cc1F | -3.52 |
| CC(=O)N1CCC2(CC1)C(=O)N(C)c1c(F)cccc12 | 2.868 |
| Cc1ccc(CN2C[C@H](O)C[C@H]2c2nc(-c3ccc(F)cc3)no2)cc1 | -12.23 |
| COCc1nnc(C(=O)N2CCC(N3CCCCC3)CC2)o1 | 90.19 |
| O=C(O)C(F)(F)F.O=C(O)C(F)(F)F.O=C([C@H]1CN(Cc2nccs2)C[C@H]2OCC[C@@H]12)N1CCCCO1 | -13.3 |
| OCC(CO)Nc1ccc2ccc(Cl)c(Cl)c2n1 | 21.88 |

| Structure (SMILES) | Percent Effect [%] |
| --- | --- |
| Cc1cncc(C2CCCN(Cc3cccn3C)C2)n1 (stereo unspecified) | 4.46 |
| CC(C(=O)NC1CC1)S(=O)(=O)Cc1noc(C(C)(C)C)n1 (stereo unspecified) | 12.74 |
| O=C(CCc1ccc(Br)cc1)NCCc1nnc[nH]1 | 7.079 |
| CCN(Cc1ccncc1)C(=O)c1cn(CCCc2ccccc2)nn1 | -1.571 |
| Cc1cc(CC(C)NC(=O)Cc2cc(F)ccc2C)[nH]n1 (stereo unspecified) | -12.96 |
| CCc1cnc(N2C[C@H]3C[C@H](C(=O)N(C)C)[C@@H](C2)O3)nc1 | -23.08 |
| Cn1cncc1-c1nnc([C@H]2CCN(Cc3ccc(F)c(F)c3)C2)o1 | -0.5491 |
| O=C(CCN1CCOC(C(F)(F)F)C1)NCc1cccc(Cl)c1 (stereo unspecified) | -5.951 |
| CCOC(=O)Cn1c(=O)c(OCC)nc2cnccc21 | 100.3 |
| O=C(NCc1cn2c(n1)CN(Cc1nccs1)CC2)C1CCC1.O=C(O)C(F)(F)F | -3.871 |
| O=C(NCCc1ccccc1)N1CCCCC1C1OCCO1 (stereo unspecified) | 1.192 |
| CC(O)CN1CC2(CCC1=O)CCN(C(=O)c1cnn(C)c1)CC2 (stereo unspecified) | -4.211 |
| CCc1nnc(Nc2cccc(C3CCN(CCO)CC3)n2)s1 | -9.2 |
| O=C(CCc1ccccc1)NCC1CCN(Cc2cccs2)CC1 | 102.9 |
| O=c1[nH]c2ccccc2cc1CNCCCN1CCOCC1 | 102.3 |
| COC[C@@H]1CCC[C@]12CN(S(=O)(=O)c1cn(C)cn1)CCO2 | 112.9 |
| O=C(c1ccn(-c2ccc(F)cc2)n1)N(CCO)Cc1cccnc1 | 6.446 |
| CC[C@@]1(O)CCN(C(=O)c2ccoc2)C[C@H]1O | -13.59 |
| Cc1ccc(C(=O)NCC(O)CN2CCCC2=O)c(C)c1 (stereo unspecified) | -3.657 |
| COc1coc(C(=O)Nc2ccncc2)cc1=O | 119.4 |
| COc1cc2c(cc1OC)CN(C(C(=O)O)c1c(C)nn(C)c1C)CC2 (stereo unspecified) | 14.43 |
| CCOc1ccccc1NC(=O)Nc1cc(N2CCCC2)ncn1 | -20.57 |

| Structure (SMILES) | Percent Effect [%] |
| --- | --- |
| CC(NC(=O)NCCNc1cccc(F)c1C#N)c1nccs1 (stereo unspecified) | -8.965 |
| COc1ccc(C2CCCN2C(=O)c2cc3c([nH]c2=O)CCC3)cc1 (stereo unspecified) | -1.742 |
| COCC1c2nnn(CC3CC3)c2CCN1C(=O)c1cccn1C (stereo unspecified) | -3.461 |
| CN1CCCCc2c1nc1c(c2N)CCCC1 | 88.26 |
| Cc1ccc(CN(CCCO)Cc2nc3ccccc3[nH]2)s1 | -7.789 |
| CCc1noc(CN2CCC(C(=O)Nc3cnn(CC)c3)CC2)n1 | 82.9 |
| CCC(CO)N(Cc1cccs1)C(=O)Cc1ccncc1 (stereo unspecified) | -5.56 |
| CC(=O)N1CCN(CC(=O)N2CCN(c3cccc(C)c3)CC2)CC1 | -12.32 |
| CCN(Cc1ccc2c(c1)OCO2)C(=O)NC(C)Cn1cccn1 (stereo unspecified) | 4.631 |
| O=C(O)C(F)(F)F.O=C(O)C(F)(F)F.c1cncc(OCC2CC3(CCN(CC4CC4)CC3)CO2)c1 (stereo unspecified) | -1.816 |
| COCCN1CCCc2sc(C(=O)N3CCCN(C)CC3)nc21.O=C(O)C(F)(F)F | -1.049 |
| CCOCCNCC1CCN(CCO)CC1 | -14.57 |
| Cc1nc(CN2CCCC(N(C)Cc3nc(CC(C)C)no3)C2)no1 (stereo unspecified) | -5.621 |
| CC(=O)N1CCC(C(=O)NC(C)c2cccc(OC(F)F)c2)CC1 (stereo unspecified) | 11.71 |
| COC(=O)c1ccccc1C(=O)N(CCN(C)C)Cc1sccc1C | -10.61 |
| COc1ccc(C(NC(=O)NCc2nnc3n2CCC3)C2CC2)cc1 (stereo unspecified) | 10.5 |
| CCNC(=O)N1CCC2(C1)c1ccccc1S(=O)(=O)N2CCC(C)C (stereo unspecified) | -10.03 |
| O=C(O)CC(O)(CC(=O)O)C(=O)O.c1ccc([C@@H]2CN(Cc3ccncc3)C[C@H]2c2cc[nH]n2)cc1 | 114 |
| Cc1cc(C(F)(F)F)nc(C2CCCN2S(C)(=O)=O)n1 (stereo unspecified) | 108.4 |
| O=C(NCCCN1CCOCC1)c1ccc(-n2ccc3ccccc32)s1 | 91.37 |
| CC(=O)N1CC(=O)N(c2ccccc2)CC12CCN(Cc1cccs1)C2.O=C(O)C(F)(F)F (stereo unspecified) | 4.365 |
| O=C(O)c1cnc2c(cnn2C2CCCC2)c1 | -9.214 |
